# Source: PubChem BioAssay (several laboratories)
# PfM18AAP inh: PfM18AAP enzyme inhibition; recombinant PfM18AAP, H-Glu-NHMec fluorogenic cleavage; inhibition, % at 7.35 µM; 290,000 compounds, 1.2% hits; AID 1822;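 active = inhibition above the campaign mean inhibition over all tested compounds plus 3 SD, cut at about 28% in these data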;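 note: 0% = plate median of test compound wells and 100% = 2 mM ZnCl2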
# APOBEC3A inh: inhibitors of human APOBEC3A DNA deaminase; P31941; recombinant A3A, FAM/TAMRA ssDNA deamination fluorescence; inhibition, % at 20 µM; 330,000 compounds, 0.41% hits;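 active = at least 40% inhibition at 20 µM here, with at most 30% in a related deaminase screen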;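 note: plate controls were A3A with DMSO for no effect and wells lacking A3A enzyme for full effect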
# Yeast superoxide: lowers age-related superoxide in aged yeast cells; AID 2690; S. cerevisiae aged cells, superoxide DHE fluorescence; stronger effect = lower value; superoxide response (% of plate mean), % at 10 µM; 330,000 compounds, 0.18% hits;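 active = superoxide response under a set limit, about three screen SD below normal, cut at about 65% in these data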;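 note: yeast aged for seven days with compound at 30 °C before DHE staining; 100% = average MFI of all compound-treated wells on the plate with controls excluded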
# CendR NRP1 mod: NRP-1/CendR interaction modulation. O14786. FAM-RPARPAR peptide binding to NRP-1, fluorescence polarization. inhibition, % at 25 µM. 360,000 compounds, 0.85% hits;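 active = inhibition or corrected inhibition above about 18%, plus a signal ratio from 0.5 to 1.5, limit read from the data, passing the limit was not always enough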
# APOBEC3G inh: blocks human APOBEC3G single-stranded DNA deamination; 330,000 compounds, 0.28% hits; recombinant A3G, ssDNA deamination FAM/TAMRA fluorescence; Q9HC16; AID 493012; inhibition, % at 20 µM;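 active = inhibition of at least 40% at 20 µM, with no more than 30% in the related APOBEC3A deaminase screen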;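 note: plate controls were DMSO wells with A3G for no effect and wells lacking A3G enzyme for full effect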
# Target sequence (Q9HC16 whole entry, looked up): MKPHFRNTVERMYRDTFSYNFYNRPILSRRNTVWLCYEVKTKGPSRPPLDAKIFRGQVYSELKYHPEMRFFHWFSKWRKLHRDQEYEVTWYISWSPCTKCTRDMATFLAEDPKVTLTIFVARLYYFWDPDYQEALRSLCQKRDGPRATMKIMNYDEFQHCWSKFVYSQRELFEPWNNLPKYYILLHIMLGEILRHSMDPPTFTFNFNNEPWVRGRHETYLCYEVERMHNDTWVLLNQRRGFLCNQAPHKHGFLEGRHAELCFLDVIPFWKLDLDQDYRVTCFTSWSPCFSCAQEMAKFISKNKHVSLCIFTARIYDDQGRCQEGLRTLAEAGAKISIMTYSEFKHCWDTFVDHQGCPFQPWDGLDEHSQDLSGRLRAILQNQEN
# ALR inh: human ALR oxidase inhibition via reduced H2O2; 290,000 compounds, 3.8% hits; AID 485317; purified ALR, DTT oxidation, H2O2 HRP-luminol luminescence; inhibition, % (test concentration not listed);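 active = mean replicate inhibition above about 79%, with every replicate also reaching it, limit read from the data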
# An asterisk follows results filed as active; / = no result given. Most compounds without a hit are left out; they make up all but 5.2% or so of the library.
SMILES,PfM18AAP inh,APOBEC3A inh,Yeast superoxide,CendR NRP1 mod,APOBEC3G inh,ALR inh
O=c1c2c3c(sc2[nH]c(=S)n1Cc1ccco1)CCC3,14,90,110,-38,69,93*
C/C(=N\Nc1nccnc1Cl)c1ccc(O)cc1,6,-6,105,8,-7,93*
CCOC(=O)Cc1cc(=O)c2c(=O)n(-c3ccccc3)[nH]c2[nH]1,18,3,97,8,2,78*
COc1cccc(N2CCN(c3ccc4nnc(CCC(=O)N5CCC(C)CC5)n4n3)CC2)c1,-2,-3,107,10,-6,99*
Cc1cccc(NC(=O)c2cccc(S(=O)(=O)Nc3c(C)n(C)n(-c4ccccc4)c3=O)c2)c1,/,/,/,14,/,/
O=C(COc1ccc2c3c(c(=O)oc2c1)CCC3)NCCCN1CCOCC1,-2,-5,87,-2,-10,-9
CC(CC(=O)Nc1nccs1)c1ccccc1 (stereo not given),-20,-2,94,4,-5,-9
Clc1ccccc1N1CCN(Cc2ccc(Br)o2)CC1,/,1,102,9,-4,0
COc1ccccc1N1CCN(C(CNC(=O)C2CCCCC2)c2cccnc2)CC1 (stereo not given),5,-5,92,-9,-10,63
Cc1ccsc1C(=O)Nc1ccccc1N1CCCC1,/,0,91,-5,-7,99*
Cc1cc(O)c(/C=N/OCc2ccc(Cl)cc2Cl)c(=O)o1,0,-5,91,-1,-8,20
Nc1ccc(SCC(=O)Nc2cccc([N+](=O)[O-])c2)cc1,-4,-2,104,7,-5,99*
O=C(O)c1ccccc1C(=O)NNc1ccc(Cl)cc1,2,-3,95,-6,1,99*
CC(=O)Nc1ccc(N)cc1,/,-1,89,12,-9,89*
Cc1ccccc1Nc1nc(N)nc(COC(=O)CC2CC3CCC2C3)n1 (stereo not given),-6,-2,100,27*,-3,35
C=C1CCN([C@@H](CC(C)C)C(=O)NN2CCOCC2)S(=O)(=O)c2ccccc21,/,-6,97,20,-11,0
CC1(c2ccc(F)cc2)OC(=O)c2c1ccc1ccccc21 (stereo not given),/,/,/,-4,/,/
CC(C)(C)C(=O)NC(=S)Nc1cc(C(=O)O)ccc1Cl,-2,-4,117,-3,-4,/
Cc1ccc([N+](=O)[O-])cc1NC(=S)NC(=O)C(C)(C)C,-20,0,95,13,-4,3
COc1cc(/C=C2/SC(=Nc3ccc(O)cc3)NC2=O)cc(OC)c1O,33*,0,100,-31,-10,22
COc1ccc(S(=O)(=O)n2nc(C)cc2C)cc1OC,-1,3,102,-6,-5,5
Cc1nc2c(C(=O)N3CCOCC3)cnn2c(C)c1Cc1ccc(Cl)cc1,-1,-1,104,-3,-7,98*
COc1cc(C(=O)CCN2CCC(c3ccccc3)C2)cc(OC)c1OC (stereo not given),-12,-2,91,-4,4,98*
CC(C)C[C@@H](COc1ccccc1)N1CCN(CCc2ccccc2)CCC1=O,8,1,95,36*,0,5
FC(F)C(F)(F)C1=CC(c2ccccc2)=NCCN1,-11,1,81,0,-6,-3
SMILES,PfM18AAP inh,APOBEC3A inh,Yeast superoxide,CendR NRP1 mod,APOBEC3G inh,ALR inh
O=C(Cn1ccnc1)c1ccc(O)c(O)c1,/,-1,83,6,-5,90*
Cc1cc(SCC(=O)N2CCCC2=O)nc2c(C)cccc12,/,0,84,1,-5,-3
CC(C)(CO)NCC#Cc1ccccc1,6,-5,101,-4,-9,0
O=C(Nc1ccccc1N1CCCC1)c1ccc(N2CCCC2=O)cc1,/,1,92,-8,12,99*
CCOCc1nnc(NC(=O)c2c(OC)cccc2OC)s1,-1,2,108,20*,-6,-29
CSc1nc2nc(-c3ccccc3)cc(=O)n2[nH]1,4,-4,114,24,-3,2
